Screening data deposited in PubChem BioAssay by National Center for Advancing Translational Sciences (NCATS).
DT40 TDP1 no CPT: qHTS for Inhibitors of human tyrosyl-DNA phosphodiesterase 1 (TDP1): qHTS in cells in absence of CPT | Potency, µM (doses to about 46.2 µM), for inactives: at the top dose activity change, negative = growth inhibition, usual class: inhibitors | DT40 Tdp1-/- hTDP1 cells, no CPT, ATP luminescence, 48 h | AID 686978, 2013 | 15% of 420,000 active; further: nearly all actives have a fitted effect of over 55% in size
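Seeded 400 DT40-hTDP1 cells/well (vehicle DMSO, no 20 nM CPT); pinned compounds; ≥48 hr at 37 °C; CellTiter-Glo luminescence as viability measure.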
RORg inh: inhibitors of mouse ROR gamma transcriptional activity | 5.4% of 310,000 active | P51450 | Potency, µM (series often up to 53.6 µM), for inactives: top-dose activity change, negative = inhibition, most hits filed as inhibitors | Drosophila S2 Gal4-RORgamma UAS-luciferase reporter, 20 h; further: nearly all actives have a fitted effect of over 60% in size
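Stable Schneider cell line, Gal4 DNA-binding domain fused to ROR gamma, UAS-luciferase. Cmpd 1 hr RT → CuSO4 700 uM final → 20 hr RT → luciferase reagent 10 min → luminescence.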
DT40 TDP1 CPT: growth inhibition of DT40 Tdp1-/-;hTDP1 cells with camptothecin (screen for TDP1 inhibitors); chicken DT40 Tdp1-/-;hTDP1 cells + 20 nM CPT, ATP luminescence, 48 h; AID 686979; 12% of 420,000 active; Potency, µM (titrated, usually from 46.2 µM), for the others: at the highest dose activity change, negative = growth inhibition, usual class: inhibitors; further: nearly all actives have a fitted effect of over 55% in size
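Cell growth measured by CellTiter-Glo luminescence after a minimum 48 h, 37 C compound exposure with 20 nM CPT in Tdp1-knockout DT40 cells stably expressing hTDP1, seeded 400/well; qHTS titration format.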
VP16 counter: Gal4-VP16 reporter inhibition counter-screen. Drosophila S2 Gal4-VP16 UAS-luciferase, luminescence, 20 h. Potency, µM (titrated, usually from 53.6 µM), without a hit: top-dose activity, negative = inhibition, actives largely listed as inhibitors. 3.5% of 310,000 active;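 further: Gal4-VP16 expression switched on by copper sulfate through the metallothionein promoter; nearly all actives have a fitted effect of over 50% in size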
12-LOX inh: inhibitors of human 12S-lipoxygenase ALOX12; AID 1671190; purified 12hLO, xylenol orange hydroperoxide absorbance; 1.1% of 580,000 active; P18054; Potency, µM (series often up to 108 µM), inactives show top-dose activity change, negative = inhibition, usual class: inhibitors
Target sequence (P18054 whole entry, looked up): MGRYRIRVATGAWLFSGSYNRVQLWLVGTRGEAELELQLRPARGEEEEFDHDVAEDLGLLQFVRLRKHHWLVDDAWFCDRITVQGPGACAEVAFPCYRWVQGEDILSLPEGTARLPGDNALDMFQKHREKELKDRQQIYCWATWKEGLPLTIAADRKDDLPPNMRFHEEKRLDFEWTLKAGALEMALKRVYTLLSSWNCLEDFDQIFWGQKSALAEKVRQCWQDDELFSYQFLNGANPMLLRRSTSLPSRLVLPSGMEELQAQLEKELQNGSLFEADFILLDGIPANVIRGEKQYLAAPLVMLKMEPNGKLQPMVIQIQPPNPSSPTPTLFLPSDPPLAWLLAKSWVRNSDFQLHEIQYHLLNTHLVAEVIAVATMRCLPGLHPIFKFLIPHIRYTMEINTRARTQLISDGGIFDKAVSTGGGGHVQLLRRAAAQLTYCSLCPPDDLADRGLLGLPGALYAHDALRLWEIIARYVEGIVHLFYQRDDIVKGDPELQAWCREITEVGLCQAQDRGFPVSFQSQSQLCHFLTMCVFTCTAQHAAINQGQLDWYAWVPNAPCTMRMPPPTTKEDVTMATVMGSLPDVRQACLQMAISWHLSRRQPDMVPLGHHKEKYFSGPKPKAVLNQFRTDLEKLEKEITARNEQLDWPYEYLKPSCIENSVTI
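Purified human 12hLO at 150 nM in 25 mM Hepes, 0.01% Triton X-100, pH 7.0, preincubated 15 min at room temperature with compound. Reaction started with 40 uM arachidonic acid, 30 min at room temperature. Hydroperoxide measured by Fe-xylenol orange, 573/405 nm absorbance ratio.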
ELG1 repair inh: ELG1-dependent DNA repair inhibition; Potency, µM (doses to about 46.1 µM), for inactives: at the highest dose activity change, negative = inhibition, usual class: inhibitors; 2.3% of 330,000 active; HEK293T ELG1-luciferase reporter, luminescence, 16 h; DNA damage induced by 5-fluorouridine; further: nearly all actives have a fitted effect of over 55% in size
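5-Fluorouridine DNA damage + compound/DMSO, 2,000 cells/well, 16 h, 37 °C/5% CO2. ONE-Glo, 30 min RT, luminescence. Readout = decrease in reporter signal.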
* marks the source's active call; other numbers are inactive results; ? = inconclusive; . = no result given; [ ] = dose if it differs, or a comment. Most compounds without a hit are left out; they make up all but 15% or so of the library. The call rests on the fitted dose curve; in most records, active means well fitted curve in the direction sought with a large enough effect; inconclusive means small, poorly fitted or top-dose-only effect, or another doubt; inactive means no such curve, though single readings can be large; an effect the other way counts as inactive or inconclusive. On the % scale 0 is the no-effect control and ±100 the full control effect; potency means the concentration at half of the fitted maximal effect.

SMILES	DT40 TDP1 no CPT	RORg inh	DT40 TDP1 CPT	VP16 counter	12-LOX inh	ELG1 repair inh
COc1ccccc1CNC(=O)CCCCn1c(=O)c2ccccc2n(Cc2ccccc2F)c1=O	2.3µM*	.	3.7µM*	.	-12%	.
COc1ccc2nc(C[C@@H]3C[C@@H](C(C)C)[C@H](CN(Cc4ccccc4F)Cc4ccccc4F)C=C3C)[nH]c2c1	.	.	.	.	-10%	.
Cc1ccc(Cl)cc1NC(=O)c1sc(-n2nc(C)c(Cc3ccc4c(c3)OCO4)c2C)nc1C	2.9µM*	.	?	.	0%	.
O=C(Nc1ccccc1)c1ccc2c(c1)OCCN(CCC(F)(F)F)C2	.	.	.	.	2%[176 µM]	.
CCCCOC(=O)c1cccc(NC(=O)CCC(=O)O)c1	0%	-14%	4%	-7%	-10%	-11%
CCO[C@H]1OC(C(=O)O)=C[C@@H](c2cn(C(C)=O)c3ccccc23)[C@@H]1CCCO	1%	.	-1%	.	-11%	.
COc1ccc(NC(=O)c2c(NC(=O)CNCc3ccco3)sc3c2CCC3)c(OC)c1	21µM*	1.1µM*	?	2.5µM*	61%	?
CCCCCc1ccc(-c2ccc(C3CCC(CC)CC3)cc2)nc1 (stereo not given)	.	.	.	.	59%	.
Cc1cnn(CCC(=O)N2CCC3(CCOCC3)CC2)c1	.	.	.	.	41%	.
C[C@H](CO)N1C[C@H](C)[C@H](CN(C)Cc2ccc(Oc3ccccc3)cc2)Oc2ccc(NC(=O)Nc3cccc4ccccc34)cc2CC1=O	?	.	?	.	-3%	?
Oc1ccc(C23CC4CC(CC(C4)C2)C3)cc1O	?	-20%	?	-5%	?	5%
CCOC(=O)c1cnc(-n2nc(C)cc2C)nc1Oc1ccc(C#N)cc1	-27%	1%	-11%	-10%	0%	4%
CCOc1ccc(CCNC(=O)CCc2c(C)nc3cc(-c4ccccc4OC)nn3c2C)cc1	15µM*	.	?	.	?	.
Cc1ccc(C2Cn3nnc(-c4noc(CNC(=O)c5ccccc5)n4)c3CO2)cc1 (stereo not given)	.	.	.	.	50%	.
CCS(=O)(=O)Nc1cccc(-c2ccc3nnc(-c4cccnc4)n3n2)c1	?	-20%	21µM*	-6%	2%	-8%
Oc1ccc(Br)cc1-c1cc(-c2ccccc2F)[nH]n1	?	1.8µM*	?	3.5µM*	-5%	-20%
O=C1CCN(CCc2ccccc2)CCN1[C@H](COc1ccccc1)Cc1ccccc1	11µM*	42%	29µM*	-8%	?	-11%
O=C(c1ccc(C(F)(F)F)cc1)N1CCC(c2nn(-c3ccc(F)cc3)c(=O)[nH]2)CC1	.	.	.	.	22µM*	.
Cc1ccc(CNc2ncnc3cc(Cl)ccc23)cc1	18µM*	17%	26µM*	?	-18%	?
O=C(NCc1ccccc1)c1ccc2c(=O)n(CC3CCCO3)c(=S)[nH]c2c1 (stereo not given)	-11%	-26%	?	-1%	3%	-23%
CC(NC(=O)c1sc2ccccc2c1Cl)c1ccncc1 (stereo not given)	.	.	.	.	-32%	.
O=C(c1cccc(S(=O)(=O)N2CCN(c3ccc(F)cc3)CC2)c1)N1CCCC1	?	.	?	.	11%	-18%
NNc1nc2cccnc2n(CCNc2ncc(C(F)(F)F)cc2Cl)c1=O	?	10µM*	16µM*	2%	-11%	?
Cn1cc(CC(=O)NCc2cn3ccccc3n2)c2ccccc21	.	.	.	.	21%	.
CCOC(=O)c1[nH]c2ccc(OC)cc2c1NC(C)=O	-12%	-4%	3%	-25%	6%	-4%
CN(C)c1cccc(C(=O)N2CCC(OCCOc3ccc(F)cc3)CC2)c1	.	.	.	.	63%	.
OCCNCc1cc(Br)ccc1OCc1ccc(F)cc1	?	16%	?	-7%	-2%	-25%
Cc1ccc(-c2ccc(C3C(C#N)=C(N)Oc4n[nH]c(C)c43)o2)cc1 (stereo not given)	?	30%	?	11µM*	-13%	?
CC(=NN1CC(=O)NC1=O)c1ccc([N+](=O)[O-])o1	16µM*	.	?	.	-18%	.
